Assay results reported in PubChem BioAssay AID1159580 (chemical genetic matrix, 2015).
Several values for one entry are separate records, joined by “and”; a condition that tells them apart may be missing. Equal values may be shown once. Among all 5,500 compounds or so, about 2,000 (36%) were called active. About 18% were inconclusive and are not listed. Cut-off read from the data, not from the text of the source: active = normalized growth mostly below about 0.91 (no sharp cut-off); inconclusive = no clear call, values can overlap the other calls; inactive = mostly above about 0.92. The list shows a part of the results.

Assay: chemical genetic growth profiling, strain panel (AID 1159580);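 note: tested at 20 µM; growth read once vehicle control cultures reached saturation at 30 °C; 1 = growth at the plate median or of vehicle wells; lower values mean less growth of the strain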
Details: growth OD

Measured: normalized growth

C1CCc2nnnn2CC1
inactive: S. cerevisiae deletion strains, locus YJR075W, strain HOC1, active compounds read low 1.03 and 1.01 | S. cerevisiae deletion strains, locus YKL009W, strain mrt4, active compounds read low 1.03 | S. cerevisiae deletion strains, locus YKL068W, active compounds read low 1.02 | S. cerevisiae deletion strains, locus YKL085W, strain MDH1 (second series), active compounds read low 1 | S. cerevisiae deletion strains, locus YKL085W, strain MDH1, active compounds read low 1 | S. cerevisiae deletion strains, locus YKL160W, strain elf1, active compounds read low 1.01 | S. cerevisiae deletion strains, locus YKL190W, strain CNB1, active compounds read low 1 | S. cerevisiae deletion strains, locus YKR001C, strain vps1, active compounds read low 1.02 | S. cerevisiae deletion strains, locus YKR026C, strain gcn3, active compounds read low 1.01 | S. cerevisiae deletion strains, locus YKR091W, strain srl3, active compounds read low 1 | S. cerevisiae deletion strains, locus YLL001W, strain dnm1, active compounds read low 1 | S. cerevisiae deletion strains, locus YLL026W, active compounds read low 1 | S. cerevisiae deletion strains, locus YLL041C, strain sdh2, active compounds read low 1 | S. cerevisiae deletion strains, locus YLR027C, strain aat2, active compounds read low 1 | S. cerevisiae deletion strains, locus YLR039C, strain RIC1, active compounds read low 1.03 | S. cerevisiae deletion strains, locus YLR058C, strain SHM2, active compounds read low 1.02 | S. cerevisiae deletion strains, locus YLR102C, strain apc9, active compounds read low 1 | S. cerevisiae deletion strains, locus YLR113W, strain HOG1, active compounds read low 0.985 | S. cerevisiae deletion strains, locus YLR221C, strain rsa3, active compounds read low 1.01 | S. cerevisiae deletion strains, locus YLR258W, strain gsy2, active compounds read low 1.01 | S. cerevisiae deletion strains, locus YLR262C, strain YPT6 (second series), active compounds read low 1.02 | S. cerevisiae deletion strains, locus YLR262C, strain YPT6, active compounds read low 1.04 | S. cerevisiae deletion strains, locus YLR268W, strain sec22, active compounds read low 1.05 | S. cerevisiae deletion strains, locus YLR320W, strain mms22, active compounds read low 1.01 | S. cerevisiae deletion strains, locus YLR330W, strain CHS5, active compounds read low 1 | S. cerevisiae deletion strains, locus YLR342W, strain FKS1 (second series), active compounds read low 1.01 | S. cerevisiae deletion strains, locus YLR342W, strain FKS1, active compounds read low 1.01 | S. cerevisiae deletion strains, locus YLR357W, strain rsc2, active compounds read low 0.983 | S. cerevisiae deletion strains, locus YLR370C, strain arc18, active compounds read low 1.01 | S. cerevisiae deletion strains, locus YLR371W, strain rom2, active compounds read low 1.02 | S. cerevisiae deletion strains, locus YLR384C, strain iki3, active compounds read low 0.999 | S. cerevisiae deletion strains, locus YLR418C, strain cdc73, active compounds read low 1.02 | S. cerevisiae deletion strains, locus YML016C, strain PPZ1, active compounds read low 1.01 | S. cerevisiae deletion strains, locus YML032C, strain rad52, active compounds read low 1.03 | S. cerevisiae deletion strains, locus YML120C, strain ndi1, active compounds read low 0.998 | S. cerevisiae deletion strains, locus YML124C, strain tub3, active compounds read low 1.01 | S. cerevisiae deletion strains, locus YMR058W, strain fet3, active compounds read low 1.01 | S. cerevisiae deletion strains, locus YMR078C, strain ctf18, active compounds read low 1.02 | S. cerevisiae deletion strains, locus YMR125W, strain sto1, active compounds read low 1.01 | S. cerevisiae deletion strains, locus YMR129W, active compounds read low 1.01 | S. cerevisiae deletion strains, locus YMR205C, strain PFK2, active compounds read low 1.03 | S. cerevisiae deletion strains, locus YMR223W, strain ubp8, active compounds read low 0.987 | S. cerevisiae deletion strains, locus YMR231W, strain pep5, active compounds read low 1 | S. cerevisiae deletion strains, locus YMR263W, strain SAP30, active compounds read low 1.03 | S. cerevisiae deletion strains, locus YMR307W, strain GAS1, active compounds read low 1.01 | S. cerevisiae deletion strains, locus YNL067W, strain RPL9B, active compounds read low 1.03 | S. cerevisiae deletion strains, locus YNL071W, strain lat1, active compounds read low 0.999 | S. cerevisiae deletion strains, locus YNL128W, strain TEP1, active compounds read low 1.02 | S. cerevisiae deletion strains, locus YNL153C, strain GIM3, active compounds read low 1.02 and 1.14 | S. cerevisiae deletion strains, locus YNL175C, strain NOP13, active compounds read low 1.01 | S. cerevisiae deletion strains, locus YNL183C, strain NPR1, active compounds read low 0.918 | S. cerevisiae deletion strains, locus YNL197C, strain WHI3, active compounds read low 1.01 | S. cerevisiae deletion strains, locus YNL209W, strain ssb2, active compounds read low 1.01 | S. cerevisiae deletion strains, locus YNL224C, strain SQS1, active compounds read low 1.02 | S. cerevisiae deletion strains, locus YNL233W, strain BNI4, active compounds read low 0.982 | S. cerevisiae deletion strains, locus YNL248C, strain rpa49, active compounds read low 0.994 | S. cerevisiae deletion strains, locus YNL250W, strain rad50, active compounds read low 1 | S. cerevisiae deletion strains, locus YNL271C, strain bni1, active compounds read low 1.02 | S. cerevisiae deletion strains, locus YNL298W, strain CLA4, active compounds read low 1.01 | S. cerevisiae deletion strains, locus YNL307C, strain MCK1, active compounds read low 1.01 | S. cerevisiae deletion strains, locus YNL322C, strain KRE1 (second series), active compounds read low 1.01 | S. cerevisiae deletion strains, locus YNL322C, strain KRE1, active compounds read low 1.01 and 1 | S. cerevisiae deletion strains, locus YNR049C, strain mso1, active compounds read low 1.01 | S. cerevisiae deletion strains, locus YNR052C, strain pop2, active compounds read low 1 | S. cerevisiae deletion strains, locus YOL006C, strain TOP1, active compounds read low 1.08 | S. cerevisiae deletion strains, locus YOL012C, strain htz1 0.99 | S. cerevisiae deletion strains, locus YOL147C, strain pex11, active compounds read low 1.01 | S. cerevisiae deletion strains, locus YOR001W, strain rrp6, active compounds read low 1 | S. cerevisiae deletion strains, locus YOR061W, strain CKA2, active compounds read low 1.01 | S. cerevisiae deletion strains, locus YOR069W, strain VPS5, active compounds read low 1.02 | S. cerevisiae deletion strains, locus YOR070C, strain gyp1, active compounds read low 0.999 | S. cerevisiae deletion strains, locus YOR080W, strain dia2, active compounds read low 1 | S. cerevisiae deletion strains, locus YOR083W, strain WHI5 (second series), active compounds read low 1.02 | S. cerevisiae deletion strains, locus YOR083W, strain WHI5, active compounds read low 1.02 | S. cerevisiae deletion strains, locus YOR106W, strain vam3, active compounds read low 1.01 | S. cerevisiae deletion strains, locus YOR136W, strain idh2, active compounds read low 0.992 | S. cerevisiae deletion strains, locus YOR144C, strain elg1, active compounds read low 1.01 | S. cerevisiae deletion strains, locus YOR184W, strain ser1, active compounds read low 1.03 | S. cerevisiae deletion strains, locus YOR231W, strain MKK1, active compounds read low 0.982 | S. cerevisiae deletion strains, locus YOR265W, strain rbl2, active compounds read low 1.02 | S. cerevisiae deletion strains, locus YOR270C, strain vph1, active compounds read low 1.04 | S. cerevisiae deletion strains, locus YOR290C, strain snf2, active compounds read low 1.01 | S. cerevisiae deletion strains, locus YOR316C, strain cot1, active compounds read low 1.01 | S. cerevisiae deletion strains, locus YPL051W, strain arl3, active compounds read low 1.01 | S. cerevisiae deletion strains, locus YPL055C, strain LGE1, active compounds read low 0.977 | S. cerevisiae deletion strains, locus YPL078C, strain atp4, active compounds read low 1.01 | S. cerevisiae deletion strains, locus YPL106C, strain sse1, active compounds read low 1 | S. cerevisiae deletion strains, locus YPL240C, strain hsp82, active compounds read low 1.02 | S. cerevisiae deletion strains, locus YPL241C, strain CIN2, active compounds read low 1 | S. cerevisiae deletion strains, locus YPL256C, strain CLN2, active compounds read low 0.976 | S. cerevisiae deletion strains, locus YPR119W, strain clb2, active compounds read low 1 | S. cerevisiae deletion strains, locus YPR141C, strain kar3, active compounds read low 1 | S. cerevisiae deletion strains, locus YPR163C, strain tif3, active compounds read low 1.02 | S. cerevisiae deletion strains, locus YPR167C, strain met16, active compounds read low 1.01 | S. cerevisiae deletion strains, strain wtn01, active compounds read low 1.02 | S. cerevisiae strains, strain wild type, active compounds read low 1.01
